The list is not random: actives were taken first. Their share in the collection is about 3.4%.
NPSR antagonist: blocks cAMP signaling of the human neuropeptide S receptor | Potency, µM (doses to about 38.3 µM), for inactives: top-dose activity change, negative = inhibition, actives largely listed as inhibitors | CHO-NPSR cells, cAMP TR-FRET, antagonist mode | Q6W5P4 | 220,000 tested, 1% active; also: potency is read from the fitted curve at half-maximal effect; % is scaled to controls: 0 for no effect and ±100 for the full control effect; nearly all actives have a fitted effect of over 50% in size
Target sequence (Q6W5P4 whole entry, looked up): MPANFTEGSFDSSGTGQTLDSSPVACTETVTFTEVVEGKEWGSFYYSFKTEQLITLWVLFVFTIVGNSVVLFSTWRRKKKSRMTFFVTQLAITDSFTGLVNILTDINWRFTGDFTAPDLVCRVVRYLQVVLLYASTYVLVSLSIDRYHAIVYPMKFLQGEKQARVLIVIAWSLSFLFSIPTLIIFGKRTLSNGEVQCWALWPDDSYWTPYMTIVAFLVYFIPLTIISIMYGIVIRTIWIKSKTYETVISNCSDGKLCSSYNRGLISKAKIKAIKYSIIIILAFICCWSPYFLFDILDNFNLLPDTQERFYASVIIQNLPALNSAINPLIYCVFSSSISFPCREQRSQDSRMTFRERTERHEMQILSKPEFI
PNC assembly inh: blocks assembly of the perinucleolar compartment; 140,000 tested, 3.1% active; AID 2417; PC3M PTB-GFP, PNC prevalence imaging, 16 h; active compounds read low; activity change (PNC), negative = inhibition, % at 10 µM;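 active = readout at or below -70, meaning at least 70% loss of cells showing the perinucleolar compartment, a nuclear body marking cancer cells; inconclusive = readout between -30 and a set limit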;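 also: plate controls were DMSO wells for no effect and camptothecin positive control wells for full effect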
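Read-out is percentage of cells bearing a perinucleolar compartment, from automated 20x imaging of fixed, Hoechst-stained PC3M PTB-GFP cells. Cells were seeded 4 h, then exposed 16 h to compound (23 nl of library stock) in duplicate plates.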
HTT aggregate: reduces HttQ103-GFP aggregates in PC12 cells. 220,000 tested, 1.1% active. PC12 HttQ103-GFP aggregates, Acumen cytometry, 40 h. AID 1688. Potency, µM (top dose mostly 46.1 µM), for the others: top-dose activity change, negative = inhibition, actives largely listed as inhibitors; also: potency is read from the fitted curve at half-maximal effect; % is scaled to controls: 0 for no effect and ±100 for the full control effect; nearly all actives have a fitted effect of over 60% in size
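Inducible Q103 Huntingtin exon 1–GFP PC12 line, 1500 cells/well in phenol red free DMEM with 5% equine and 5% calf serum. Tebufenozide 100 nM induced expression; compounds titrated; aggregates quantified by cytometry.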
HTT cytoprotect: Huntington cell model cytoprotection by ATP luminescence | PC12 HTT-Q103 induced, cytoprotection, ATP luminescence, 40 h | Potency, µM (series often up to 56.4 µM), for the others: cytoprotection (ATP increase), most hits filed as activators | 230,000 tested, 0.14% active | AID 1471; also: potency is read from the fitted curve at half-maximal effect; % of control where 0% means no effect; nearly all actives have a fitted effect of over 45% in size
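Stable PC12 Q103-GFP cells in serum-supplemented, phenol red-free DMEM; induction by tebufenozide at 100 nM final; compound dose series; cell viability quantified luminescently from ATP.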
IMPase cell inh: cell-permeable inhibitors of inositol monophosphatase (IMPase) | P97697 | CHO-M1 cells, IP1 accumulation, HTRF TR-FRET ratio | inhibition (IP1 accumulation), % at 46.1 µM | 120,000 tested, under 10 active | AID 901; active = well fitted curve in the direction sought with a large enough effect in the signal ratio, not every such curve was filed as active; inconclusive = small, poorly fitted or top-dose-only effect, or a change in a side signal; inactive = no such curve, though single readings can be large or run the other way; the % refers to the signal ratio;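 also: cells stimulated with carbachol in lithium chloride buffer; plate controls were DMSO basal wells for no effect and reference inhibitor wells for full effect; higher means more IMPase inhibition seen as more IP1 and lower FRET ratio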
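Carbachol-driven Gq signalling in CHO-M1 cells (2000/well) generates IP1. Compounds that block IMPase raise IP1 and so reduce the FRET signal from Eu-anti-IP1 and d2-IP1 after a 10 min room-temperature lysis.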
IMPase Li cell: membrane-permeable IMPase blocker, potentiated with lithium | Potency, µM (top dose mostly 59.4 µM), without a hit: top-dose activity, negative = IMPase inhibition, most hits filed as inhibitors | CHO-M1 cells, IP1 TR-FRET (IP-One), carbachol + lithium | 210,000 tested, 0.35% active;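 also: IP1 builds up when IMPase is blocked and the TR-FRET signal falls; potency is read from the fitted curve at half-maximal effect; plate controls were basal vehicle for no effect and high inhibitor control for full effect; nearly all actives have a fitted effect of over 50% in size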
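Test compounds were applied to CHO-M1 cells previously cultured for 16–30 h at 2000 per well. A small lithium amount accompanied them; after 30 min at 37C, IP1 was quantified by TR-FRET.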
The depositor's hits bear a star; ? = inconclusive; / = no result given; [ ] = another dose, or the depositor's remark. Unless noted, calls follow the shape of the dose curve; as a rule, active = well fitted curve in the direction sought with a large enough effect; inconclusive = small, poorly fitted or top-dose-only effect, or another doubt; inactive = no such curve, though single readings can be large; an effect the other way counts as inactive or inconclusive.

SMILES	NPSR antagonist	PNC assembly inh	HTT aggregate	HTT cytoprotect	IMPase cell inh	IMPase Li cell
N#CC(c1ccccc1)c1ccc2c(C(F)(F)F)cc(C(F)(F)F)nc2n1 (stereo not drawn)	?	7.3	22.4µM*	-70.4%	17.0	23.7%[38.3 µM]
OCC1OC(c2ccccc2)C=CC1Oc1cc(Cl)cc(Cl)c1 (stereo not drawn)	/	/	/	-42.6%[10 µM]	/	/
CO[C@@H]1COC(=O)CC=C[C@@H](C)[C@@H]2C=C[C@H](O)[C@@H](COC(=O)[C@H](C)NC(=O)CC=C[C@H]1C)O2	/	/	/	1.6%[10 µM]	/	/
CCc1nnc(NC(=O)CSc2nc3cccnc3n2C2CCCCC2)s1	-17.9%[46.1 µM]	-29.8	-11.3%	14.0%[10 µM]	-9.9	23.3%[38.3 µM]
Cn1c(N2CCCCC2)nc2c1c(=O)[nH]c(=O)n2C	?	-105.7*	21.3%	-23.9%[0.074 µM]	1.5	7.1%[38.3 µM]
COc1ccc(Oc2c(Cl)cnn(-c3ccc(F)cc3)c2=O)cc1	?	-9.9	2.9%	-8.3%[10 µM]	9.3	-3.1%
COc1cc(OC)c(Nc2nc3ccccc3nc2-n2nc(C)cc2C)cc1Cl	/	/	/	/	4.6	/
Cc1ccc(-n2c(CSc3nc(C)cc(C)n3)nnc2SCC(=O)N2CCCC2)cc1	-25.2%[46.1 µM]	-100.0*	9.1%	-18.3%	-1.7	-8.4%[38.3 µM]
O=C1CC(Sc2nnnn2C2CCCCC2)C(=O)N1c1ccccc1 (stereo not drawn)	4.8%[46.1 µM]	-100.0*	?	-6.8%[10 µM]	-11.4	6.2%
COCC(C)n1c(-c2ccc3c(c2)NC(=O)CO3)csc1=Nc1ccc(OC(F)F)cc1 (stereo not drawn)	10µM*	15.5	?	-13.6%	15.3	63.8%[38.3 µM]
Cc1c(N2C(=O)C(=O)/C(=C(/O)c3ccc(Br)cc3)C2c2cccnc2)c(=O)n(-c2ccccc2)n1C (stereo not drawn)	-36.5%	/	-25.3%	28.6%	/	8.91µM*
CC1CCN(S(=O)(=O)c2ccc(C(=O)Nc3sccc3C(N)=O)cc2)CC1	6.31µM*	-20.1	?	?	3.4	39.4%[38.3 µM]
CCC(Sc1nnc2c3ccccc3n(CC)c2n1)C(=O)Nc1ccc(NC(C)=O)cc1 (stereo not drawn)	/	/	/	/	6.9	/
COc1ccc(S(=O)(=O)N2CCCC2)c(Cl)c1Cl	-5.8%	/	12.0%	-31.5%	/	13.9%
CN(C)c1ccc(N=Nc2ccccc2C(=O)OCC(=O)NC2CCCC2)cc1	?	-115.2*	6.31µM*	-20.2%[10 µM]	-0.7	/
CN(C)C=Nc1ncc2c([nH]c3ccccc32)c1C#N	-16.4%[46.1 µM]	-19.8	6.31µM*	-21.4%	-1.5	13.8%[38.3 µM]
NC1=NC2C(N=C(Br)N2[C@@H]2O[C@H]3COP(=O)(O)O[C@@H]3[C@@H]2O)C(=O)N1 (stereo partly drawn)	/	/	/	23.9%	/	16.3%
O=C(CSCc1ccccc1)Nc1ccc(Cl)cn1	-5.7%[46.1 µM]	20.7	4.1%	4.7%	-11.7	32.7%[38.3 µM]
CCC(C)NC(=O)c1ccc(CSCc2cccc(F)c2)o1 (stereo not drawn)	7.4%[46.1 µM]	-20.7	-8.2%[9.22 µM]	-7.0%	-4.0	30.4%[38.3 µM]
CCN1CN(Cc2ccco2)CNC1=S	17.6%	-81.9*	2.7%	/	/	-7.5%
Cc1ccc(C(C)C)c(OCc2ccc(C(=O)N/N=C/c3ccc(O)c(O)c3)cc2)c1	-35.6%	-123.8*	9.1%	/	/	-6.7%
Cc1ccc(S(=O)(=O)N2CCCC2C(=O)OCc2ccccc2)cc1 (stereo not drawn)	-4.0%	-24.0	9.1%	26.1%[10 µM]	/	-8.9%
CCN(CC)C(=O)c1sc(N)c(C#N)c1C	-11.8%[46.1 µM]	-94.9*	-13.1%	-12.5%	-0.1	-0.1%[38.3 µM]
O=C(c1cc(N2C(=O)C3C4CCC(C4)C3C2=O)ccc1Cl)N1CCN(c2ccc(F)cc2)CC1 (stereo not drawn)	7.9%	0.8	0.8%	6.5%[10 µM]	6.4	14.9%
O=C(c1ccc(S(=O)(=O)Cc2cc(F)ccc2F)c([N+](=O)[O-])c1)N1CCCCC1	13.4%	-29.4	12.6µM*	-6.8%[10 µM]	18.7	20.2%
O=C(Cc1nnc(NC(=O)Nc2ccccc2F)s1)NCc1ccccc1	12.2%	/	-5.0%[9.22 µM]	5.4%[10 µM]	/	/
